CYP2C19 inhib: blocks human cytochrome P450 2C19 | inhibition, % at 5 µM | CYP2C19 Supersomes, luciferin-H EGE luminescence, 30 min | hit rate 21% among 96,000 | AID 778;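 active means CYP2C19 inhibition above a set limit at 5 µM in the primary screen, cut at about 50% in these data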;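 further: plate controls were negative control wells for no effect and 2.5 mM tranylcypromine positive control for full effect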
CYP2C9 inh: inhibitors of human CYP2C9; P11712; CYP2C9 Supersomes, luciferin-H conversion, luminescence; inhibition, % at 5 µM; hit rate 20% among 96,000;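 active means blocking of liver enzyme CYP2C9 beyond about 50% at 5 µM, limit read from the data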
CYP2C9 activ: activators of human CYP2C9. P11712. recombinant CYP2C9, luciferin-H conversion, luminescence; stronger effect = higher value; factor 1 = untreated enzyme, 0 = blocked. activation factor at 5 µM. hit rate 1.4% among 96,000. AID 1024;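 active means activation factor of 2 or more for CYP2C9 at a 5 µM dose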;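 further: 0 = sulfaphenazole-blocked wells and 1 = vehicle-only wells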
CYP2C19 act: increases human CYP2C19 enzyme activity; P33261; recombinant CYP2C19, luciferin-H EGE luminescence; stronger effect = higher value; 0 = fully inhibited enzyme, 1 = untreated enzyme; activation factor at 5 µM; 96,000 tested, under 10 active;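 active means activation factor of at least 2 at 5 µM in the primary screen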;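 further: 0 = wells with 2.5 mM tranylcypromine and 1 = vehicle-only wells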
EphB4 ephrin blk: blocks human EphB4 binding to ephrin-B2; P54760; EphB4 LBD / TNYL-RAW-Alexa532 peptide, fluorescence polarization; inhibition, % at 7 µM; hit rate 0.15% among 97,000; AID 720;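 active means inhibition above the screen-wide mean inhibition plus 3 SD, cut at about 15% in these data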;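 further: 0% = DMSO wells and 100% = excess unlabeled TNYL-RAW peptide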
Target sequence (P54760 whole entry, looked up, the tested form may be a part): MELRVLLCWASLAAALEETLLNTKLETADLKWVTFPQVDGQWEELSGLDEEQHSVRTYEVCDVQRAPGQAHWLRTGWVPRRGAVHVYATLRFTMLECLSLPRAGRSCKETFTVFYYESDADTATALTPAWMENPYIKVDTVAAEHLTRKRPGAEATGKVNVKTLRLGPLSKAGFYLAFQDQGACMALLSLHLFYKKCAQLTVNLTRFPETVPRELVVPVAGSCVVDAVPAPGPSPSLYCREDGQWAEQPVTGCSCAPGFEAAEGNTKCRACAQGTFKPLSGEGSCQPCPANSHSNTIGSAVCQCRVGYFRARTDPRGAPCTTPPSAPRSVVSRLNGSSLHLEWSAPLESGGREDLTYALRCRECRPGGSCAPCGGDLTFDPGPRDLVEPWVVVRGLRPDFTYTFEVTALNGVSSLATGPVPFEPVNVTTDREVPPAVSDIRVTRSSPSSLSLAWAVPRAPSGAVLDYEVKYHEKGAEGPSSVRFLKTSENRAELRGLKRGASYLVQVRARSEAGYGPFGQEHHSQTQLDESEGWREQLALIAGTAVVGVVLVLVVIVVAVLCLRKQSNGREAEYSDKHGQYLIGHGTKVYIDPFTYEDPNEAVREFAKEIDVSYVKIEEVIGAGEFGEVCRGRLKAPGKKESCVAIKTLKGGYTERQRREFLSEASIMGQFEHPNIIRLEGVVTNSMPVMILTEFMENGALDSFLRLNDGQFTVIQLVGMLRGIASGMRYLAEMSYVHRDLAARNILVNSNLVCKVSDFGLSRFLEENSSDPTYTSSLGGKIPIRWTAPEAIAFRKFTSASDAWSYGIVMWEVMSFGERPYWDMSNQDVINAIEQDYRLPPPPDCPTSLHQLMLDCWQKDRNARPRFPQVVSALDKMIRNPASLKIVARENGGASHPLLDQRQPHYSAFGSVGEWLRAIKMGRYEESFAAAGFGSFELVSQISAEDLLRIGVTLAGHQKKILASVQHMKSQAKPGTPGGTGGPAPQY
Active calls of the source: *. Most compounds without a hit are left out; they make up all but 27% or so of the library.

How did COC(=O)C(Cc1ccc(OC(=O)c2ccc(C)cc2)cc1)N1Cc2ccccc2C1=O (stereo not drawn) do in these assays?
CYP2C19 inhib: 28; CYP2C9 inh: 50*; CYP2C9 activ: 0.5; CYP2C19 act: 0.7; EphB4 ephrin blk: 0

Results for O=S(=O)(O/N=C1\CCCc2ccccc21)c1ccc(Cl)cc1 ?
CYP2C19 inhib: 19; CYP2C9 inh: -18; CYP2C9 activ: 1.2; CYP2C19 act: 0.8; EphB4 ephrin blk: 2

What do the screens show for `COc1ccc(-c2nc(C)ncc2-c2csc(C)n2)c(O)c1`?
CYP2C19 inhib: 54*; CYP2C9 inh: 11; CYP2C9 activ: 0.9; CYP2C19 act: 0.5; EphB4 ephrin blk: 4

What do the screens show for `CCCCCOCC1CC(C/C(C)=N/Nc2nc(-c3ccccc3)cs2)C(=O)O1` (stereo not drawn)?
CYP2C19 inhib: 28; CYP2C9 inh: 37; CYP2C9 activ: 0.6; CYP2C19 act: 0.7; EphB4 ephrin blk: -8

What do the screens show for `CCCCNC(=O)OCC(CC)NC(=O)OCC(C)C` (stereo not drawn)?
CYP2C19 inhib: 25; CYP2C9 inh: 15; CYP2C9 activ: 0.9; CYP2C19 act: 0.8; EphB4 ephrin blk: 1

How did CCCn1nnnc1SCC(=O)Nc1nnc(CC)s1 do in these assays?
CYP2C19 inhib: 7; CYP2C9 inh: 36; CYP2C9 activ: 0.6; CYP2C19 act: 0.9; EphB4 ephrin blk: -14

How did Cc1sc2nc(C3CC3)nc(NCCNS(C)(=O)=O)c2c1C do in these assays?
CYP2C19 inhib: 36; CYP2C9 inh: 76*; CYP2C9 activ: 0.2; CYP2C19 act: 0.6; EphB4 ephrin blk: 4

Results for CCOC(=O)c1c(C)oc2ccc(O)cc12 ?
CYP2C19 inhib: 8; CYP2C9 inh: -170; CYP2C9 activ: 2.7*; CYP2C19 act: 0.9; EphB4 ephrin blk: -4

How did CCOc1nc(C)ccc1-c1noc(-c2ccncc2)n1 do in these assays?
EphB4 ephrin blk: -1

What do the screens show for `Cc1cc(/C=N\O)c(C)n1-c1ccncc1`?
CYP2C19 inhib: 14; CYP2C9 inh: -14; CYP2C9 activ: 1.1; CYP2C19 act: 0.9; EphB4 ephrin blk: -3

What do the screens show for `Cc1nnc2ccc(N3CCCC3)nn12`?
CYP2C19 inhib: -19; CYP2C9 inh: -22; CYP2C9 activ: 1.2; CYP2C19 act: 1.2; EphB4 ephrin blk: 4

How did CC1=C(C(=O)Nc2ccccc2)C(c2ccc(C)o2)N2C(=O)CSC2=N1 (stereo not drawn) do in these assays?
CYP2C19 inhib: 64*; CYP2C9 inh: 46; CYP2C9 activ: 0.5; CYP2C19 act: 0.4; EphB4 ephrin blk: 2

How did O=C(NCC1COc2ccccc2O1)c1ccco1 (stereo not drawn) do in these assays?
CYP2C19 inhib: 30; CYP2C9 inh: -5; CYP2C9 activ: 1.1; CYP2C19 act: 0.7; EphB4 ephrin blk: -7

How did CC1CCN(CC(=O)n2c3c(c4ccccc42)CCCC3)CC1 do in these assays?
CYP2C19 inhib: 68*; CYP2C9 inh: -29; CYP2C9 activ: 1.3; CYP2C19 act: 0.3; EphB4 ephrin blk: -3

Results for CC(OC(=O)CN(C)S(=O)(=O)c1ccc(Cl)cc1)C(=O)Nc1ncc(Cl)cc1Cl (stereo not drawn) ?
CYP2C19 inhib: 18; CYP2C9 inh: 5; CYP2C9 activ: 1; CYP2C19 act: 0.8; EphB4 ephrin blk: 6

What do the screens show for `Cc1noc(C)c1C(=O)N1CCCc2ccccc21`?
CYP2C19 inhib: 18; CYP2C9 inh: 4; CYP2C9 activ: 1; CYP2C19 act: 0.8; EphB4 ephrin blk: -8

Results for CN1c2ccccc2C(O)=C(C(=O)Nc2ccccc2)S1(=O)=O ?
CYP2C19 inhib: -7; CYP2C9 inh: 76*; CYP2C9 activ: 0.2; CYP2C19 act: 1.1; EphB4 ephrin blk: 3

How did CCOC(=O)N1CCC(c2[nH][nH]c(=O)c2C)CC1 do in these assays?
CYP2C19 inhib: -4; CYP2C9 inh: -24; CYP2C9 activ: 1.2; CYP2C19 act: 1; EphB4 ephrin blk: 1

How did O=C(Nc1ccc(-n2nncc2-c2ccco2)cc1)c1cccc(F)c1 do in these assays?
CYP2C19 inhib: 96*; CYP2C9 inh: 72*; CYP2C9 activ: 0.3; CYP2C19 act: 0; EphB4 ephrin blk: -2

How did Cc1cccc(Nc2ncc3c(n2)CC(c2ccco2)CC3=O)c1 (stereo not drawn) do in these assays?
CYP2C19 inhib: 4; CYP2C9 inh: 16; CYP2C9 activ: 0.8; CYP2C19 act: 1; EphB4 ephrin blk: -3

What do the screens show for `CC(=O)/C(C[N+]1(C)CCCCC1)=N\O`?
CYP2C19 inhib: -10; CYP2C9 inh: -9; CYP2C9 activ: 1.1; CYP2C19 act: 1.1; EphB4 ephrin blk: -7

What do the screens show for `O=C(OCc1c(Cl)cccc1Cl)c1cccnc1Cl`?
CYP2C19 inhib: 52*; CYP2C9 inh: -78; CYP2C9 activ: 1.8; CYP2C19 act: 0.5; EphB4 ephrin blk: 2

What do the screens show for `COc1cccc(NC(=O)COC(=O)c2c(-c3ccccc3)noc2C)c1`?
CYP2C19 inhib: 60*; CYP2C9 inh: 60*; CYP2C9 activ: 0.4; CYP2C19 act: 0.4; EphB4 ephrin blk: -2

How did C/C(Cn1nnc([N+](=O)[O-])n1)=N\NC(=O)c1ccccc1 do in these assays?
CYP2C19 inhib: 12; CYP2C9 inh: -10; CYP2C9 activ: 1.1; CYP2C19 act: 0.9; EphB4 ephrin blk: -2

How did CCCCCOC(=O)C1=C(C)N(C)C(=O)NC1c1cc(Br)c(O)c(OC)c1 (stereo not drawn) do in these assays?
CYP2C19 inhib: 59*; CYP2C9 inh: 70*; CYP2C9 activ: 0.3; CYP2C19 act: 0.4; EphB4 ephrin blk: -6

Results for O=C(COC(=O)c1ccc2c(c1)OCO2)NCc1ccc(Cl)cc1 ?
CYP2C19 inhib: 37; CYP2C9 inh: -98; CYP2C9 activ: 2*; CYP2C19 act: 0.6; EphB4 ephrin blk: -5

Results for CC(C)Oc1ccc(C(=O)N2CCCc3ccccc32)cc1 ?
CYP2C19 inhib: 97*; CYP2C9 inh: 38; CYP2C9 activ: 0.6; CYP2C19 act: 0; EphB4 ephrin blk: -3

How did COC(=O)c1ccccc1NC(=O)COc1ccccc1 do in these assays?
CYP2C19 inhib: 53*; CYP2C9 inh: 2; CYP2C9 activ: 1; CYP2C19 act: 0.5; EphB4 ephrin blk: 3

How did COc1ccc(-c2csc(NC(=O)C3CCCO3)n2)cc1 (stereo not drawn) do in these assays?
CYP2C19 inhib: 16; CYP2C9 inh: 19; CYP2C9 activ: 0.8; CYP2C19 act: 0.8; EphB4 ephrin blk: -4

Results for COC(=O)c1onc(-c2ccccc2)c1C(=O)OC ?
CYP2C19 inhib: 72*; CYP2C9 inh: 18; CYP2C9 activ: 0.8; CYP2C19 act: 0.3; EphB4 ephrin blk: -2

Results for O=C(Nc1ccc2oc(-c3ccccc3)nc2c1)c1ccc2c(c1)OCCO2 ?
CYP2C19 inhib: 53*; CYP2C9 inh: 66*; CYP2C9 activ: 0.3; CYP2C19 act: 0.5; EphB4 ephrin blk: 10

What do the screens show for `O=C(COc1ccc(Cl)cc1Cl)N1CCCC1`?
CYP2C19 inhib: 15; CYP2C9 inh: -12; CYP2C9 activ: 1.1; CYP2C19 act: 0.8; EphB4 ephrin blk: -1

Results for O=c1cc(N2CCCCC2)c(-c2ccccc2)nn1Cc1ccc(Cl)cc1 ?
CYP2C19 inhib: -3; CYP2C9 inh: -8; CYP2C9 activ: 1.1; CYP2C19 act: 1; EphB4 ephrin blk: -1

Results for Cc1c(Br)c([N+](=O)[O-])nn1C(C)C(=O)NCc1cccnc1 (stereo not drawn) ?
CYP2C19 inhib: 76*; CYP2C9 inh: 57*; CYP2C9 activ: 0.4; CYP2C19 act: 0.2; EphB4 ephrin blk: -11

What do the screens show for `N#CC1=C(N)N(c2ccccc2)C(c2ccccc2)C1(C#N)C#N` (stereo not drawn)?
CYP2C19 inhib: 29; CYP2C9 inh: 55*; CYP2C9 activ: 0.4; CYP2C19 act: 0.7; EphB4 ephrin blk: 8
